From PubChem BioAssay (NCI)
About 83,000 compounds went through this panel and 20% of them were active in at least one assay; those are over-represented in the sample as a whole.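 Values shown are percent growth following 48 h exposure of cells in 96-well plates to a single concentration of compound; below 10 was considered active.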 Unmarked numbers belong to inactive results. Calls of active or inactive are those of the source.

Legend:
Test in all cases: NCI-60 one-dose screen, 48 h (100 = growth as untreated, 0 = no growth, -100 = all killed)
Settings in all cases: 10 µM unless noted
SR leukemia = test system: SR leukemia
RPMI-8226 leukemia = test system: RPMI-8226 leukemia
OVCAR-8 ovarian = test system: OVCAR-8 ovarian
OVCAR-5 ovarian = test system: OVCAR-5 ovarian
OVCAR-4 ovarian = test system: OVCAR-4 ovarian
SK-OV-3 ovarian = test system: SK-OV-3 ovarian
IGROV1 ovarian = test system: IGROV1 ovarian
OVCAR-3 ovarian = test system: OVCAR-3 ovarian
HS 578T breast = test system: HS 578T breast
NCI/ADR-RES ovarian = test system: NCI/ADR-RES ovarian

Compound	growth (SR leukemia)	growth (RPMI-8226 leukemia)	growth (OVCAR-8 ovarian)	growth (OVCAR-5 ovarian)	growth (OVCAR-4 ovarian)	growth (SK-OV-3 ovarian) [%]	growth (IGROV1 ovarian)	growth (OVCAR-3 ovarian)	growth (HS 578T breast)	growth (NCI/ADR-RES ovarian)
Oc1c(Cl)cc(Cl)c(Cl)c1CNCCNCc1c(O)c(Cl)cc(Cl)c1Cl	1.15% (active)	18%	11.3%	54%	22.6%	22	16.4%	19.1%	57.7%	4.33% (active)
OCc1cnccc1NCCCCOc1ccc(Oc2ccccc2)cc1	31.7%	24.7%	65.1%	84.1%	63.2%	87.2	72.7%	66.6%	59.6%	65.8%
Cn1ccc2c1CC1CN(Cc3ccco3)C(=O)C1C2C(=O)O (stereo not given)	107%	109%	106%	95%	99.5%	109	104%	103%	98.7%	99%
NCCCCCCNc1cc(-c2cccc(OC(F)(F)F)c2)nc2ccc(N3CCCC3)cc12	-24.7% (active)	-37.8% (active)	2.63% (active)	12.6%	-39.8% (active)	93.6	-55.6% (active)	-82.4% (active)	-54% (active)	5.01% (active)
Cc1ccc(-c2[nH][nH]c(=O)c2-c2nc3ccccc3s2)cc1	97.9%	96.9%	105%	94.4%	105%	104	106%	111%	97.3%	98%
CCCCCN1C=C/C(=C\C(=O)N(C)c2ccccc2Br)c2ccccc21	74.3%	73.6%	88.7%	96%	83.5%	94	98.5%	97.4%	96.8%	100%
NC(=O)Nc1ccc(-n2cnc3cc(-c4ccc(O)cc4)ccc32)cc1	88.1%	91.5%	97.4%	97.5%	89%	137	108%	108%	109%	103%
COc1cc2c(-c3cc4c(cc3CNCCc3ccc5c(c3)OCO5)OCO4)cccc2c(OC)c1O	27.8%	63.8%	79.9%	90.9%	88.4%	99.6	61.6%	86.1%	86.8%	74.5%
N/C(=N\C(N)=N\c1nc2ccccc2s1)c1ccnc(Br)c1	25%	23.6%	33.8%	89.4%	59.1%	29.6	25.8%	9.06% (active)	19.3%	20.1%
O=C1Nc2cc(-c3ccc(NC(=O)c4ccccc4)cc3)ccc2/C1=C/c1ccc[nH]1	29.7%	101%	101%	110%	70%	110	95.3%	93.9%	115%	90.1%
COc1cc2c(c(OC)c1OC)CCC(c1cccc(NC(=O)c3cccc(Br)c3)c1)O2 (stereo not given)	84.2%	78.2%	93.6%	98.5%	83.5%	84	85%	97.3%	84.1%	91.8%
CC(=O)[C@@H]1CC[C@]2(CO)CC[C@]3(C)[C@H](CC[C@@H]4[C@@]5(C)CCCNC(C)(C)[C@@H]5CC[C@]43C)[C@@H]12	86.8%	98.6%	105%	102%	101%	122	99.1%	97.2%	96.1%	96.4%
Cc1cc2nc3c4cccc(O)c4n(CCN(C)C)c3nc2cc1C	4.12% (active)	-5.71% (active)	38%	55.3%	44.4%	46.3	19.1%	45.4%	72.8%	32.3%
COc1ccc(/C=C/c2nc(Nc3ccc(S(=O)(=O)Nc4cc(C)on4)cc3)c3ccccc3n2)cc1	45.4%	67.9%	61.3%	71.1%	73.4%	77.4	78%	83.7%	80.3%	75.7%
Cc1ccc(CNc2c3ccccc3nc3cc(NC(=O)CCN4CCCC4)ccc23)cc1	-49.4% (active)	-44.6% (active)	7.44% (active)	20.7%	-38.4% (active)	42.5	5.63% (active)	-73.3% (active)	14.6%	63.1%
C=C1C(=O)O[C@H]2[C@H]1CC/C(COC(=O)NCc1c[nH]c3ccc(Br)cc13)=C\CC[C@@]1(C)O[C@@H]21	7.54% (active)	-29.2% (active)	-41.7% (active)	-20.7% (active)	4.97% (active)	86.9	-46.8% (active)	-87.5% (active)	34.3%	43.5%
N#Cc1c(NC(=O)NCc2ccccc2)sc2c1CCCCC2	29.5%	14.8%	21.8%	43.5%	43%	25	27.2%	-17.6% (active)	9.89% (active)	17.2%
COc1cc(CC(=O)c2ccc(O)c(OC)c2)ccc1O	90.1%	97.9%	97.9%	97.9%	103%	99.7	111%	105%	98.5%	100%
CNC(=O)c1cc(Cn2nc(C)c(NC(=O)Nc3ccc(Cl)c(C(F)(F)F)c3)c2C)ccn1	91.9%	94.9%	97%	99.7%	87.1%	95.2	109%	109%	97.1%	98.8%
COc1ccc(/C=C2\COc3ccc(-c4ccccc4)cc3C2=O)c(OC)c1	69.1%	77.4%	96.4%	101%	64.7%	107	120%	98.3%	125%	72.6%
O=C(/C=C(/C=C/c1csc2ccccc12)OB(F)F)/C=C/c1csc2ccccc12	3.63% (active)	-12% (active)	-9.55% (active)	60.6%	-0.888% (active)	100	11.3%	-14.2% (active)	3.47% (active)	18.3%
COC(=O)C1=C(C(=O)ON)C2C=CC1(C(Cc1ccccc1)Nc1ccccc1)O2 (stereo not given)	4.9% (active)	11.8%	91.2%	105%	69%	104	75.9%	-100% (active)	108%	94.6%
CC(Sc1nc2ccccc2c(=O)n1CCc1ccc(S(N)(=O)=O)cc1)C(=O)Nc1ccc(Cl)cc1 (stereo not given)	77.4%	65.9%	72.8%	85.7%	93.2%	125	86.3%	99.1%	86.5%	77.3%
COc1ccccc1NC(=O)C1CC(c2ccc(F)cc2)=NO1 (stereo not given)	101%	97.1%	98.1%	108%	102%	112	105%	110%	94.1%	95.8%
COC(=O)N[C@H]1CCc2c(Cl)c(OC)c(OC)c(OC)c2-c2ccc(SC)c(=O)cc21	2.15% (active)	-5.28% (active)	15.4%	38.5%	39.5%	40.3	9.16% (active)	-46.2% (active)	9.58% (active)	7.43% (active)
COc1ccc(C(=O)NNc2nc(Cl)nc(N3CCN(C(c4ccccc4)c4ccccc4)CC3)n2)cc1	-29.6% (active)	84.2%	34.1%	96.9%	20.5%	101	-59.7% (active)	-71.5% (active)	67.1%	50%
